Source: paper PMC12136788
In all, about 5,800 sequences were measured (“enrichment r”: median about 0.68, highest 2% from about 11 on). The entries come from a sample that favours the highest values as a whole.

T1: UNK ZnF1-6 (called full-length) (human, UniProt Q9C0B0 30-357)
T1 sequence: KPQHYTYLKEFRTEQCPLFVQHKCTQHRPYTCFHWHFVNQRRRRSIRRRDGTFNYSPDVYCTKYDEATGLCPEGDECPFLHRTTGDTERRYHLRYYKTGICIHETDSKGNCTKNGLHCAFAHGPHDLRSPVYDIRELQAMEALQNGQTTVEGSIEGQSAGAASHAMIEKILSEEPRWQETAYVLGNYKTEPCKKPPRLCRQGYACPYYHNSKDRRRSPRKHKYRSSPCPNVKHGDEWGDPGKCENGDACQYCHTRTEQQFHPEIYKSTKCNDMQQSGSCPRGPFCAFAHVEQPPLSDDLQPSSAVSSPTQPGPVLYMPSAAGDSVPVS

B1: chr16:785952:786377:-|CDS|ENSG00000007376|control|control|control (ssRNA)
RNA: GGGAGUUCUACAGUCCGACGAUCCAGUCGCUGGACCAGCUCGUGCAGGCCUUACGGGCCACCCCCGACCCUGACCCCGAGGAUAGGGGCCCCAGGCCAGGCAGCCCCUCCGCACUCCUGCCUGGGCCCGGCCGGCCUCCUCCACAACAGAGGAUUGAGCAUCA
B2: chr1:162783069:162783171:+|3pUTR|ENSG00000162733|unk|FALSE|unique (ssRNA)
RNA: GGGAGUUCUACAGUCCGACGAUCUGAAAGUAGUUCAAAUUUGAAUUAGAAGAAUGAAGCUAGGACUUAUUUGGAAAAGGAGAUAGAAAAAAAAUGAUCAGAAACUGUGGGGCCUUAUUACCUUUGCAGUAAGUUAUCUUCUUCCAACAGAGGAUUGAGCAUCA
B3: chr15:64957256:64957357:+|3pUTR|ENSG00000166839|msi1|FALSE|unique (ssRNA)
RNA: GGGAGUUCUACAGUCCGACGAUCGCUGGAAAAUUGAAACAUAAUUUCACAAUUAUUCCUUUUUCCACCUUAAAUAAUAAGAGUAGAAUACUUUCUGUGUUUUUAUCUUAUACACAUGAAUAAAUGCUAUGGCUUAUCACAGUUCAACAGAGGAUUGAGCAUCA
B4: ENSG00000114744:stop:overlap|stop_codon|ENSG00000114744|stop_codon|NA|stop_codon (ssRNA)
RNA: GGGAGUUCUACAGUCCGACGAUCAACAAGCAUUGGAAGAGAUGAAGACAAAUCACUGUAGGAGAGUUGUUCGCAACAUCAAGUAGUACCAGUUUUAAGGUUUUAAUUCAUUUGAAUCACUUAUGAAUUGAUGAUAUACAGCAACAACAGAGGAUUGAGCAUCA
B5: ENSG00000066855:stop:overlap|stop_codon|ENSG00000066855|stop_codon|NA|stop_codon (ssRNA)
RNA: GGGAGUUCUACAGUCCGACGAUCGAGUGUUGUCCCUUCCAGCUGGCUUUAUUCAGCCCCACGUGUCCAAGCAUUGUCUGGGAUAGCCUUGUAUUGGAAAACCUGGCCCAUUCUGUAAAUAAAGGCUCCACUAGAAAAGACUCGCAACAGAGGAUUGAGCAUCA
B6: chr1:184691659:184691688:-|3pUTR|ENSG00000116406|msi1_unk|FALSE|overlapping (ssRNA)
RNA: GGGAGUUCUACAGUCCGACGAUCCUCCAACGUUGUAAUUACAACUCUACAUUCAUUUACUUACUUGACAUACUGCCACAAAGUAGUUUUUGAGUUCAUUAAAAAUUCCAAAGGCAUUAGUUGUUUUUUUUUUUUUUAGUGUUUCAACAGAGGAUUGAGCAUCA
B7: chr15:93027272:93027374:+|3pUTR|ENSG00000173575|unk|total|mutant (ssRNA)
RNA: GGGAGUUCUACAGUCCGACGAUCCCAGGAAUCUGUGAGGAUGGUAUUCCCUGGAGUCUGGCUUUGAAAGAUUUCAUUGUUGGCCGAAAUAACAGGUUGAGAAAGAGGGAGUCCGCAUCACCUAAAACCUGCACGUGAACAAGGCAACAGAGGAUUGAGCAUCA
B8: ENSG00000141127:stop:overlap|stop_codon|ENSG00000141127|stop_codon|NA|stop_codon (ssRNA)
RNA: GGGAGUUCUACAGUCCGACGAUCAUUCAUCAUGUAUGGAGCUAUCAAAGAAAAUUGCAGACUUUUUCCCCCUUUCUCUUCUCUAGGCGGCUAGGGGUGGAGAUGGGCAAAGUGCAGGUUUACCAGGAACCUAACAGAGAAACACAACAGAGGAUUGAGCAUCA
B9: chr22:31279490:31279591:+|3pUTR|ENSG00000182541|msi1|total|mutant (ssRNA)
RNA: GGGAGUUCUACAGUCCGACGAUCAGCAGCUUGGGCUGGGAAGAGGUGGUGGCAGAGUCUCAAAGCUGAGAUGCUGAGAGAGACCGCUCCCUGAGCUGGGCCAUCUGACUUCUACCUCCCAUGUUUGCUCUCCCAACUCAUCCGCAACAGAGGAUUGAGCAUCA
B10: chr5:43295829:43295944:-|CDS|ENSG00000112972|unk|total|mutant (ssRNA)
RNA: GGGAGUUCUACAGUCCGACGAUCAAUAUCCCCGCUUUAUUCUAAAGUCAAACUUUAAAAUUUCAUGGCUUAUAUGAAUUUCACCGUUUCCUUGGACUUCUCUUUCAGAGGGAAAUGAUAAAGAUUUUACCUUGAAUGAUUUUGCAACAGAGGAUUGAGCAUCA
B11: chr12:76028505:76028606:-|3pUTR|ENSG00000139289|msi1|total|mutant (ssRNA)
RNA: GGGAGUUCUACAGUCCGACGAUCAAGUCUUGGUCAGUAUUUUUCCAGCAUUUAAAUUGAAACGGUCAGUAUCCGACCACUGCCCGGUUAUGCCGUCAAGAAAUAAAAACCGAAUUACAUGCUACAGAUGUCUUUAUUCUCCUUCAACAGAGGAUUGAGCAUCA
B12: ENSG00000198589:be:win_5851|CDS|ENSG00000198589|bound_else_gene|NA|bound_elsewhere_windowed (ssRNA)
RNA: GGGAGUUCUACAGUCCGACGAUCACUCAACUAAUCCAGAAAAUUAUCAACAUUCUCACAGACAAGCAUGGAGCCUGGGGAAAUUCUGCAGUGAGUCGUCCUCUUGAGUUCUGGCGCCUUGACUACUGGGAAGAUGACUUGCGGCAACAGAGGAUUGAGCAUCA
B13: chr19:14961309:14961997:-|three_prime_utr|ENSG00000105143|control|control|control (ssRNA)
RNA: GGGAGUUCUACAGUCCGACGAUCGAUUCACUUACCCACUCACCAACUCAUUCAUUCAUGUCUUUCUGGGAUGAUUUCAUCACUAGUUGACUUCCUUGUUCAUCUGUUCAUUCAUUCAUUCUUCUAUGCAUUGGUUAGUUCAUGCAACAGAGGAUUGAGCAUCA
B14: chr15:60347444:60347559:-|3pUTR|ENSG00000182718|msi1_unk|total|mutant (ssRNA)
RNA: GGGAGUUCUACAGUCCGACGAUCUAACAGUCCCCGUGGCCAUCCCUGUGAGGGUGACGUCCGCAUUACCCCCAACCUCAUUUCCGUUGCCUAAGCAUUGCCUGGCCUUCCUGUCCCGUCUCUCCUGUAAGCCAAAGAAAUGAACAACAGAGGAUUGAGCAUCA
B15: chr16:5044585:5044836:-|CDS|ENSG00000153446|control|control|control (ssRNA)
RNA: GGGAGUUCUACAGUCCGACGAUCGAGUAGCUGGGACUACAGGAGCGUGCCACCAUACCUGGCUAAUUUUUAUAUUUUUUUAGUAGAGACAGGGUUUCAUCAUGUUGCUCAUGCUGGUCUCGAACUCCUGAUCUCAAGAGAUCCCAACAGAGGAUUGAGCAUCA
B16: chr5:144162273:144162391:-|CDS|ENSG00000145817|unk|total|mutant (ssRNA)
RNA: GGGAGUUCUACAGUCCGACGAUCCCCACCGGCUGGCAAAAUCCAGUUUGGCUAUGUAUACGGGAUCAGUGCAAUUGGAUGUCCCGGAAUGUUUUGUUUAUUAAACUUAAUGAGUAUGACAGGUGUUUCAUUUGGUUGUGUGGCCAACAGAGGAUUGAGCAUCA
B17: chr2:11642538:11642650:+|3pUTR|ENSG00000196208|unk|total|mutant (ssRNA)
RNA: GGGAGUUCUACAGUCCGACGAUCCGAAGAGUUGAUGUCAAUCUUUUUUUCCUAAGAAAAAAAGUCCGCGAGUAUUAAAUAUUCCGAUCAAUGUUUAUAAAAUGAUUACUUUGUAUAUCUCAUUAUUCCUAUUUUGGAAUAAAACAACAGAGGAUUGAGCAUCA
B18: chr4:185586528:185586629:-|3pUTR|ENSG00000154556|msi1|FALSE|unique (ssRNA)
RNA: GGGAGUUCUACAGUCCGACGAUCAUCCAUAUGAUAUGUUGUACAUUUUAUGGAAAUGUAAUAGAAUCUCACACAUUAUUUUAUAGAAAUAGAGUACAGAAGCAUCACAAGUAUUAAAGUUGGUUUUAGCAAGGAUUAGGAUUACAACAGAGGAUUGAGCAUCA
B19: chr5:72990507:72990614:+|CDS|ENSG00000157107|unk|FALSE|unique (ssRNA)
RNA: GGGAGUUCUACAGUCCGACGAUCGUAUGGGAUGUAUUCAAAACAUCUACAGAGAAAUUAGCAAAUUGUCACUUGGAUCUUGUUAGAAAAUUACAAGAAUUAAUAAAGGAAGUUCAGAAGUAUGGAGAAGAACAAGUAAAGUCUCAACAGAGGAUUGAGCAUCA
B20: chr3:11557766:11557867:-|3pUTR|ENSG00000144560|msi1|total|mutant (ssRNA)
RNA: GGGAGUUCUACAGUCCGACGAUCCUGGACUGCAGACUCUACCAAUCACGGGCAUUUUAUCUUCUCUGAACACUGCAGUUUGUCCGACCCGAGCUGAGGUUGGAGGAUUCCACCGUGCUUUAAACGUGAUGCAUGUUUUAAUGGCAACAGAGGAUUGAGCAUCA
B21: ENSG00000136451:be:win_3101|3pUTR|ENSG00000136451|bound_else_gene|NA|bound_elsewhere_windowed (ssRNA)
RNA: GGGAGUUCUACAGUCCGACGAUCUUCCAUUUAUACCCUACUGUGUCAGUUCAAGCAUCAAAAUACCUUGCAUCUGAGACAGACUUCCUACAUCAGGGACAGGUAUCUGUGUGUCAUUAUACAAAACAGUUCUAGGGGGUUGAACAACAGAGGAUUGAGCAUCA
B22: ENSG00000136451:be:win_3151|3pUTR|ENSG00000136451|bound_else_gene|NA|bound_elsewhere_windowed (ssRNA)
RNA: GGGAGUUCUACAGUCCGACGAUCUGAGACAGACUUCCUACAUCAGGGACAGGUAUCUGUGUGUCAUUAUACAAAACAGUUCUAGGGGGUUGAACUACAUAGUAAAAAAAUAAAAUAAAUAGUACUUAGUGUAAAAUAAUUUUACAACAGAGGAUUGAGCAUCA
B23: chr17:57972098:57972209:-|3pUTR|ENSG00000136451|unk|FALSE|bound_elsewhere (ssRNA)
RNA: GGGAGUUCUACAGUCCGACGAUCCUAGAAUGUGGUUGUCAGAACCCUGAAAGUAUUAGUUCUAAAAAAAAAAAGAUAUAUACUAGAAGUAAUUGUUUUAUCAAUUCAUUGUAUAAUAAACAGGAGUGAGACUUCAUUGUAUGACAACAGAGGAUUGAGCAUCA
B24: ENSG00000136451:be:win_3251|3pUTR|ENSG00000136451|bound_else_gene|NA|bound_elsewhere_windowed (ssRNA)
RNA: GGGAGUUCUACAGUCCGACGAUCCUUAGUGUAAAAUAAUUUUAUAAAUGAUCUUUUGUACUUUAGGACAUUAAAUUGUACAACUUUUGUAUAUAUAAAAGCUUAGGAACUUUCUGUUUAGCAGGAAGGCAACACAUUCCUACACAACAGAGGAUUGAGCAUCA
B25: ENSG00000136451:be:win_3201|3pUTR|ENSG00000136451|bound_else_gene|NA|bound_elsewhere_windowed (ssRNA)
RNA: GGGAGUUCUACAGUCCGACGAUCAACAGUUCUAGGGGGUUGAACUACAUAGUAAAAAAAUAAAAUAAAUAGUACUUAGUGUAAAAUAAUUUUAUAAAUGAUCUUUUGUACUUUAGGACAUUAAAUUGUACAACUUUUGUAUAUCAACAGAGGAUUGAGCAUCA
B26: chr15:60490033:60490134:-|3pUTR|ENSG00000069667|unk|FALSE|unique (ssRNA)
RNA: GGGAGUUCUACAGUCCGACGAUCUGCUGGAUUUGGGACAUGCUUUUCUCUUUAAAUACAUAAUAUCAUUAUAUAAAUUAUUCUAGAGUGUAUUUAAUUAGGAUAAAAUUACUUCCUUAGUAUGGAUAUUUGACAUCUAUAGGGCAACAGAGGAUUGAGCAUCA

These binders were tested against T1, UNK ZnF1-6 (called full-length) (assay: nsRBNS (natural sequence RNA bind-n-seq); RBNS binding buffer (assumed for nsRBNS): 25 mM Tris pH 7.5, 150 mM KCl, 3 mM MgCl2, 0.01% Triton X-100, 500 ug/ml BSA, 20 U/ml SUPERase-In, 4 C; UNK is unkempt and MSI1 is Musashi-1; names of the RNAs are library labels; protein concentration not given here; high values mean tight binding).

Compared with B1, B2 is higher in binding signal: 0.526 enrichment R for the first, 1.05 enrichment R for the second.

First: B3
Second: B4
The binding signal of the first is lower: 0.535 enrichment R for the first, 2.3 enrichment R for the second.

Going from B5 to B6, the binding signal rises from 0.862 enrichment R to 8.44 enrichment R.

Compared with B7, B8 is lower in binding signal: 0.486 enrichment R for the first, 0.392 enrichment R for the second.

First: B9
Second: B10
The binding signal of the first is higher: 0.701 enrichment R for the first, 0.421 enrichment R for the second.

First: B11
Second: B12
The binding signal of the first is lower: 0.271 enrichment R for the first, 0.85 enrichment R for the second.

Compared with B13, B14 is higher in binding signal: 0.569 enrichment R for the first, 0.662 enrichment R for the second.

Compared with B15, B16 is lower in binding signal: 2.13 enrichment R for the first, 0.596 enrichment R for the second.

Compared with B17, B18 is higher in binding signal: 0.544 enrichment R for the first, 11.6 enrichment R for the second.

First: B19
Second: B20
The binding signal of the first is higher: 3.86 enrichment R for the first, 0.682 enrichment R for the second.

Going from B21 to B22, the binding signal rises from 0.463 enrichment R to 44 enrichment R.

Going from B23 to B24, the binding signal rises from 4.83 enrichment R to 6.05 enrichment R.

Compared with B25, B26 is lower in binding signal: 96.7 enrichment R for the first, 4.69 enrichment R for the second.
